The results in this text go back to PubChem BioAssay (NCI).

Test systems include DU-145 prostate; K-562 leukemia; MALME-3M melanoma; MDA-MB-231 breast; RXF 393 renal; SF-268 CNS; SF-295 CNS; SF-539 CNS; UACC-257 melanoma; HCT-15 colon; HT29 colon; SNB-75 CNS; SNB-19 CNS; U251 CNS; PC-3 prostate; SK-MEL-5 melanoma; UACC-62 melanoma; LOX IMVI melanoma; SK-MEL-28 melanoma.
What all share (experiment): NCI-60 one-dose screen, 48 h (100 = growth as untreated, 0 = no growth, -100 = all killed)
Details in all cases: 10 µM unless noted

Compounds without any hit were thinned out: in the full panel of roughly 83,000, 20% have a hit.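 Treatment: one concentration, 48 hours, 96-well format. Scoring: percent growth, with anything below 10 considered active.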 A number with no mark means an inactive call. Calls of active or inactive are those of the source.

As to `COc1cc2c(cc1OC)C(C)N(S(N)(=O)=O)CC2` (centres undefined), the growth is 105% in the assay with DU-145 prostate; 103% in the assay with K-562 leukemia; 105% in the assay with MALME-3M melanoma; 101% in the assay on MDA-MB-231 breast; 113% with RXF 393 renal; 96.2% with SF-268 CNS. Further, the growth in the assay on SF-295 CNS was 104%; with SF-539 CNS, 97.7%; in the assay with UACC-257 melanoma, 100%; in the assay with HCT-15 colon it was 102%; in the assay with HT29 colon it was 99.8%; in the assay with SNB-75 CNS, 87.6%. Besides, the growth is 97.6% with SNB-19 CNS; 114% with U251 CNS; 89% with PC-3 prostate; 105% in the assay with SK-MEL-5 melanoma; 95.4% in the assay with UACC-62 melanoma; 102% in the assay with LOX IMVI melanoma. Also, the growth with SK-MEL-28 melanoma is 106%.

For `CCCNC(=O)Nc1ccc2cc3ccc(NC(=O)NCCC)cc3nc2c1`, the growth is 118% with DU-145 prostate; 60.8% with K-562 leukemia; 79.1% with MALME-3M melanoma; 98.8% with MDA-MB-231 breast; 77.7% with RXF 393 renal; 84.3% in the assay with SF-268 CNS. Further, the growth was 115% in the assay with SF-295 CNS; 66.5% in the assay on SF-539 CNS; 87.5% in the assay on UACC-257 melanoma; 94.5% in the assay with HCT-15 colon; 98.5% in the assay on HT29 colon; 71.7% with SNB-75 CNS. For the same compound, the growth with SNB-19 CNS is 68.1%; in the assay on U251 CNS, 61.2%; in the assay on PC-3 prostate, 81.5%; in the assay with SK-MEL-5 melanoma, 81.8%; with UACC-62 melanoma, 91.5%; in the assay with LOX IMVI melanoma, 72.2%. For the same compound, the growth in the assay with SK-MEL-28 melanoma was 81.9%.

`N#CC1=C(N)Oc2c(ccc3ccccc23)C1c1ccccc1` (centres undefined): the growth is 13.4% with DU-145 prostate; 9.05% (active) in the assay with K-562 leukemia; 46.5% with MALME-3M melanoma; 28.3% in the assay with MDA-MB-231 breast; 68.5% with RXF 393 renal; 19.2% in the assay on SF-268 CNS. Moreover, the growth was 8.94% (active) with SF-295 CNS; -3.42% (active) in the assay with SF-539 CNS; 37.5% in the assay on UACC-257 melanoma; 8.12% (active) in the assay with HCT-15 colon; -2.07% (active) with HT29 colon; 35.6% in the assay on SNB-75 CNS. Further, the growth is 26.6% in the assay with SNB-19 CNS; 9.37% (active) in the assay on U251 CNS; 4.54% (active) in the assay on SK-MEL-5 melanoma; 26.9% with UACC-62 melanoma; 7.97% (active) in the assay on LOX IMVI melanoma; 49.4% in the assay on SK-MEL-28 melanoma.

As for `CCN(CC)Cc1cc(C=C2C(=O)NC(=S)NC2=O)cc(OC)c1O`, the growth is 111% in the assay with DU-145 prostate; 117% in the assay with K-562 leukemia; 111% with MALME-3M melanoma; 103% in the assay with MDA-MB-231 breast; 115% in the assay with RXF 393 renal; 101% with SF-268 CNS. Also, the growth is 102% in the assay on SF-295 CNS; 101% with SF-539 CNS; 106% in the assay with UACC-257 melanoma; 105% in the assay with HCT-15 colon; 108% in the assay with HT29 colon; 99.1% in the assay on SNB-75 CNS. The growth was 98.6% in the assay on SNB-19 CNS; 98.6% with U251 CNS; 102% with PC-3 prostate; 106% with SK-MEL-5 melanoma; 105% in the assay on LOX IMVI melanoma; 107% in the assay with SK-MEL-28 melanoma.

Consider `CC(=O)Oc1ccc(N2C(=O)C(Cl)=C(Nc3cccc(C(F)(F)F)c3)C2=O)cc1`, for which the growth in the assay on DU-145 prostate is 101%; in the assay with K-562 leukemia, 90.4%; with MALME-3M melanoma it was 102%; with MDA-MB-231 breast it was 95.3%; with RXF 393 renal it was 87%; with SF-268 CNS, 94.3%. Also, the growth with SF-295 CNS was 102%; in the assay on SF-539 CNS, 96.5%; with UACC-257 melanoma, 97.1%; with HCT-15 colon, 84%; with HT29 colon it was 104%; with SNB-75 CNS, 95.1%. Moreover, the growth is 93% in the assay with SNB-19 CNS; 97.4% with U251 CNS; 96.3% with PC-3 prostate; 105% in the assay on SK-MEL-5 melanoma; 87.8% in the assay on UACC-62 melanoma; 88.7% in the assay with LOX IMVI melanoma. In the assay on SK-MEL-28 melanoma, the growth was 101%.

`O=c1[nH]c(-c2ccccc2)nc2sc3cc(O)ccc3c12`: the growth in the assay on DU-145 prostate is 83.6%; in the assay on K-562 leukemia it was 25.9%; in the assay with MALME-3M melanoma it was 74.1%; in the assay on MDA-MB-231 breast, 101%; in the assay on RXF 393 renal, 82.2%; in the assay on SF-268 CNS, 86.2%. The growth is 95.3% with SF-295 CNS; 82.8% in the assay with SF-539 CNS; 109% in the assay on UACC-257 melanoma; 69.4% in the assay with HCT-15 colon; 106% with HT29 colon; 83.2% with SNB-75 CNS. Also, the growth is 99.8% in the assay with SNB-19 CNS; 84.1% with U251 CNS; 77.3% in the assay with PC-3 prostate; 86.3% in the assay on SK-MEL-5 melanoma; 73.6% with UACC-62 melanoma; 82.7% with LOX IMVI melanoma. The growth in the assay on SK-MEL-28 melanoma was 93.9%.

Turning to `CCN(CC)CCn1c2ccc(O)cc2c2sc3cc(O)ccc3c(=O)c21`, the growth is 43.6% in the assay with DU-145 prostate; 14.8% with K-562 leukemia; 15.6% in the assay with MALME-3M melanoma; 43.5% in the assay on MDA-MB-231 breast; 26.6% in the assay with RXF 393 renal; 42% with SF-268 CNS. The growth with SF-295 CNS is 17.6%; with SF-539 CNS, 18.1%; in the assay with UACC-257 melanoma, 55.4%; in the assay with HCT-15 colon, 29.1%; with HT29 colon it was 27.1%; with SNB-75 CNS, 76.1%. Also, the growth in the assay on SNB-19 CNS is 23.4%; with U251 CNS, 28.8%; in the assay with PC-3 prostate, 31.5%; in the assay on SK-MEL-5 melanoma, 60.7%; with LOX IMVI melanoma it was 8.55% (active); in the assay on SK-MEL-28 melanoma it was 54.5%.

With `CC1OC(n2c3ccccc3c3c4c(c5c6ccccc6[nH]c5c32)C(=O)N(CCN2CCCC2)C4=O)CC(O)C1O` (centres undefined), the growth in the assay on DU-145 prostate is 30.2%; in the assay on K-562 leukemia it was 3.65% (active); in the assay with MALME-3M melanoma, 72.3%; with MDA-MB-231 breast it was 74.7%; with RXF 393 renal it was 30.7%; with SF-268 CNS it was 37%. In addition, the growth was 26.6% with SF-295 CNS; 39.4% with SF-539 CNS; 84.5% in the assay on UACC-257 melanoma; 10.7% in the assay on HCT-15 colon; -49.9% (active) in the assay with HT29 colon; 12.1% in the assay on SNB-75 CNS. In addition, the growth with SNB-19 CNS was 35.1%; in the assay on U251 CNS it was 37.9%; in the assay with PC-3 prostate, 33.2%; with SK-MEL-5 melanoma, 61.3%; with UACC-62 melanoma, 67.7%; with LOX IMVI melanoma, 25.3%. In the assay with SK-MEL-28 melanoma, the growth was 91.4%.
